Assay outcomes as filed in PubChem.
In the library only some 13% were active in any assay of this set; here they are far more common.
GBA mod: Glucocerebrosidase; Lysosomal acid glucosylceramidase (Homo sapiens), P04062; 1.1% of 48,000 active; purified enzyme, resorufin glucoside fluorescence (screen aimed at inhibitors), 20 min; AID 360, 2006; Potency, µM; in the data active means potency below about 15 µM; inconclusive means mostly about 16 µM to 33 µM;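 further: potency means the concentration at half of the fitted maximal effect; the screen sought inhibitors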
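Compounds titrated against 0.2 nM normal enzyme, 30 uM resorufin beta-D-glucopyranoside substrate, citrate/phosphate buffer with taurocholate and tween-20, pH 5.9. Reaction ran 20 min at room temperature; fluorescence (Ex 548/Em 600) gave AC50.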
AID923: qHTS Assay for Allosteric/Competitive Inhibitors of Caspase-1: Spectroscopic Profiling in AFC Spectral Region; compound fluorescence, AFC spectral region (405/520 nm); Potency, µM (doses to about 57.5 µM), for the others: at the top dose fluorescence increase, actives largely listed as activators; 1.1% of 75,000 active; AID 923, 2007; further: potency means the concentration at half of the fitted maximal effect; 0% is about no effect
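Compound autofluorescence profiled at 405 nm ex/520 nm em during kinetic caspase 1 run (50 nM enzyme, 5 uM Ac-WEHD-AFC, HEPES pH 7.5, 10 mM DTT). Titration up to 57 uM; baseline from regression intercept, normalized to AFC standard curve.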
A350 autofl: qHTS Assay for Spectroscopic Profiling in A350 Spectral Region; max dye-equivalent concentration, M; Compound autofluorescence, 340/450 nm, Alexa 350 dye-equivalents; stronger effect = higher value; 11% of 59,000 active; AID 590, 2007; in the data active means max dye-equivalent concentration above about 10 nM; inconclusive means mostly about 1.1 nM to 9.6 nM
HADH2 inhib: qHTS Assay for Inhibitors of HADH2 (Hydroxyacyl-Coenzyme A Dehydrogenase, Type II); AID 886, 2007; 3.4% of 73,000 active; recombinant HADH2, NADH fluorescence, beta-hydroxybutyryl-CoA; 3-hydroxyacyl-CoA dehydrogenase type-2 (Homo sapiens), Q99714; Potency, µM (top dose mostly 57.1 µM), for the others: at the top dose activity change, negative = inhibition, usual class: inhibitors; further: potency means the concentration at half of the fitted maximal effect; on the % scale 0 is the no-effect control and ±100 the full control effect; nearly all actives have a fitted effect of over 60% in size
Target sequence (Q99714 whole entry, looked up, one chain of several): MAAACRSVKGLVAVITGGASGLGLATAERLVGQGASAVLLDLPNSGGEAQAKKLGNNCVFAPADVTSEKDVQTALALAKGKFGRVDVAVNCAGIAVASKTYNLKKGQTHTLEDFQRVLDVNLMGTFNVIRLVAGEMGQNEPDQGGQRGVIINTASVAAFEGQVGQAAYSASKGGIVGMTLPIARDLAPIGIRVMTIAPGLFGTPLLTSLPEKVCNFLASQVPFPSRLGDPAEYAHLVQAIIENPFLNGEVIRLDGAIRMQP
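His-tagged recombinant enzyme from E. coli, 20 nM, preincubated 15 min RT with compound; reaction started with 1 mM NAD+ and 90 uM beta-hydroxybutyryl-CoA in 100 mM Tris-HCl pH 9.0. NADH fluorescence (ex 360/em 450) read over 4 min; last-minus-first difference.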
HSD17B inhib: qHTS Assay for Inhibitors of HSD17B4, hydroxysteroid (17-beta) dehydrogenase 4 | 3-hydroxyacyl-CoA dehydrogenase type-2 (Homo sapiens), Q99714 | recombinant HSD17B10, NADH fluorescence kinetic | Potency, µM (doses to about 57.1 µM), for inactives: top-dose activity change, negative = inhibition, actives largely listed as inhibitors | 7.6% of 75,000 active;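 further: the protocol describes HADH2 (HSD17B10) and not the HSD17B4 of the title; potency means the concentration at half of the fitted maximal effect; on the % scale 0 is the no-effect control and ±100 the full control effect; nearly all actives have a fitted effect of over 70% in size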
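20 nM HADH2, pH 9.0 Tris/Tween; cpd preinc 15 min RT; start w/ 1 mM NAD+ + 90 uM b-hydroxybutyryl-CoA; kinetic fluor ex360/em450 q30s x 4 min; delta last-first.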
4MU fluor: qHTS Assay for Spectroscopic Profiling in 4-MU Spectral Region. compound autofluorescence, 340/450 nm, 4-MU equivalents; stronger effect = higher value. max dye-equivalent concentration, M. 11% of 59,000 active; in the data active means max dye-equivalent concentration above about 10 nM; inconclusive means mostly about 1.1 nM to 9.6 nM
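Compounds in 100 mM Tris, pH 8.0, sat 15 min at room temperature before fluorescence was read at 340 nm excitation/450 nm emission; a per-plate six-point 4-MU standard curve converted signals to dye-equivalent concentration at each compound concentration.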
* hit, by the source's call; [ ] = another dose, or the depositor's remark. Unless noted, the call rests on the fitted dose curve; in most records, active means well fitted curve in the direction sought with a large enough effect; inconclusive means small, poorly fitted or top-dose-only effect, or another doubt; inactive means no such curve, though single readings can be large; an effect the other way counts as inactive or inconclusive.

Results for COc1ccc(-c2nnc(-c3ccc(N(C)C)cc3)o2)cc1 ?
GBA mod: >77; AID923: -1%; A350 autofl: 1e-06M*; HADH2 inhib: 7.9µM*; HSD17B inhib: 3.2µM*; 4MU fluor: 1e-06M*

How did CC1CCCCN1C(=O)C12CCC(C)(C(=O)C1)C2(C)C (stereo not given) do in these assays?
AID923: 2%; HADH2 inhib: -5%; HSD17B inhib: 1%

What do the screens show for `CCN(CC)CCN1C(=O)C(O)=C(C(=O)c2ccc(C)o2)C1c1ccccn1` (stereo not given)?
GBA mod: >77; AID923: 2%; A350 autofl: inactive; HADH2 inhib: 1%; HSD17B inhib: 10%; 4MU fluor: inactive

How did Cc1csc2nc(CNC(=O)C3CCCCC3)cn12 do in these assays?
AID923: 0%; HADH2 inhib: 3%; HSD17B inhib: 9%

What do the screens show for `Cn1c2ccccc2c2c(C(=O)N3CCN(c4ccccn4)CC3)cn(C3CCCC3)c(=O)c21`?
AID923: 1%; A350 autofl: 4.8e-08M*; HADH2 inhib: -28%; HSD17B inhib: 25µM*; 4MU fluor: 5.1e-08M*

What do the screens show for `CCOC(=O)Cc1c(C)c2c(C)nn(-c3ccccc3)c2oc1=O`?
GBA mod: >77; AID923: 0%; A350 autofl: inconclusive; HADH2 inhib: -2%; HSD17B inhib: 25µM*; 4MU fluor: inconclusive

How did O=C(O)CN1C(=O)C2C3C=CC(C3)C2C1=O (stereo not given) do in these assays?
AID923: 0%; HADH2 inhib: -6%; HSD17B inhib: 0%

Results for O=S(=O)(/N=C(/Nc1cc(N2CCOCC2)ncn1)c1ccc(F)cc1)c1ccccc1 ?
GBA mod: >77; AID923: 0%; A350 autofl: inconclusive; HADH2 inhib: 6%; HSD17B inhib: 8%; 4MU fluor: inactive

How did Cc1ccc2oc(=O)cc(CN3CCC(C)CC3)c2c1 do in these assays?
GBA mod: >77; AID923: 1%; A350 autofl: 1.5e-07M*; HADH2 inhib: 8%; HSD17B inhib: -2%; 4MU fluor: 1.2e-07M*

What do the screens show for `Fc1ccc(Nc2nc(N3CCOCC3)c3ccccc3n2)cc1`?
AID923: 8%; A350 autofl: 1.1e-08M*; HADH2 inhib: 10%; HSD17B inhib: -24%; 4MU fluor: inconclusive

How did C1CCCN(CCCCN2CCCCCC2)CC1 do in these assays?
A350 autofl: 2.2e-08M*; 4MU fluor: 1.8e-08M*

Results for Cc1ccc2nc(C3CCN(CC(=O)Nc4ccc5c(c4)OCCO5)CC3)[nH]c2c1 ?
AID923: 0%; A350 autofl: inconclusive; HADH2 inhib: 0%; HSD17B inhib: 5%; 4MU fluor: inactive

What do the screens show for `COc1ccc(-c2noc(-c3ccccc3F)n2)cc1`?
AID923: -1%; HADH2 inhib: 15%; HSD17B inhib: 5%

Results for Cc1ccc2nc3c(c(C(=O)O)c2c1)CCC3 ?
GBA mod: >77; AID923: 3%; A350 autofl: inconclusive; HADH2 inhib: -2%; HSD17B inhib: 9%; 4MU fluor: inconclusive

Results for Cc1n[nH]c(C)c1S(=O)(=O)N1CCCC(C(=O)Nc2ccc3c(c2)OCCO3)C1 (stereo not given) ?
GBA mod: >77; AID923: 1%; A350 autofl: inactive; HADH2 inhib: 3%; HSD17B inhib: -1%; 4MU fluor: inactive

How did Cc1ccc(-n2c3c(cc(C(=O)NC4CCSC4=O)c2=O)C(=O)CCC3)cc1 (stereo not given) do in these assays?
GBA mod: >77; AID923: 1%; A350 autofl: inactive; HADH2 inhib: -12%; HSD17B inhib: 25µM*; 4MU fluor: inactive

What do the screens show for `CC(C)(C)c1ccc2c(c1)OCC(C(=O)O)O2` (stereo not given)?
GBA mod: >77; AID923: 1%; A350 autofl: inconclusive; HADH2 inhib: -9%; HSD17B inhib: 0%; 4MU fluor: inactive

Results for O=C(NCc1ccco1)c1cc2n(n1)C(C(F)(F)F)CC(c1ccc(Br)cc1)N2 (stereo not given) ?
GBA mod: >77; AID923: 0%; A350 autofl: inactive; HADH2 inhib: 6%; HSD17B inhib: -2%; 4MU fluor: inactive

What do the screens show for `COc1ccc2nc(NC(=O)c3ccc(-n4nc(C)cc4C)cc3)sc2c1`?
GBA mod: >77; AID923: 7%; A350 autofl: 1.5e-07M*; HADH2 inhib: 127%; HSD17B inhib: 25µM*; 4MU fluor: 1.1e-07M*

How did Cc1c(C(=O)Nc2ccncc2)oc2ccccc12 do in these assays?
AID923: 1%; A350 autofl: inactive; HADH2 inhib: 0%; HSD17B inhib: -1%; 4MU fluor: inactive

What do the screens show for `O=C(Nc1ccccc1)c1cnc2n(c1=O)CCS2`?
AID923: 3%; HADH2 inhib: -30%; HSD17B inhib: -5%

What do the screens show for `OC1(c2cccc(C(F)(F)F)c2)CCN(c2ncnc3c2[nH]c2ccc(F)cc23)CC1`?
AID923: 0%; A350 autofl: 1.3e-08M*; HADH2 inhib: 13%; HSD17B inhib: 16µM*; 4MU fluor: 1e-08M*

Results for CCOC(=O)c1ccc(N=Cc2nc(-c3ccccc3)oc2OC(C)=O)cc1 ?
A350 autofl: inactive; 4MU fluor: inactive

Results for O=C(N/N=C1/C[C@@H](O)[C@@H](O)[C@@H]2[C@H]3C(=O)N(c4ccc(F)cc4F)C(=O)[C@@H]3CC[C@@H]12)OCc1ccccc1 ?
AID923: 9%[11.5 µM]; HADH2 inhib: -9%[11.4 µM]; HSD17B inhib: -5%[11.4 µM]

How did S=C([S-])NCCNC(=S)[S-].[Zn+2] do in these assays?
AID923: 0%; HADH2 inhib: 4µM*; HSD17B inhib: 5µM*

What do the screens show for `Cc1cc(=O)oc2ccc(OCC(=O)N3CCC(C)CC3)cc12`?
GBA mod: >77; AID923: -2%; A350 autofl: 5.3e-08M*; HADH2 inhib: -24%; HSD17B inhib: inconclusive; 4MU fluor: 5e-08M*

What do the screens show for `COc1nc2ccc(C)cc2cc1-c1noc(-c2cccnc2)n1`?
GBA mod: >77; AID923: 0%; A350 autofl: 3.8e-08M*; HADH2 inhib: -9%; HSD17B inhib: -25%; 4MU fluor: 3.4e-08M*
